Reference: PubChem BioAssay
For some of these results: Potency and affinity values are given separately. The source made the active and inactive calls.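 Rule for the calls, unless noted: active = calcium signal ratio cut to more than 3 SD under the fully stimulated control mean yet still positive, in both repeats and the primary screen; inactive = the rest.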

Columns and labels:
[1] = system: TRPC4 beta (transient receptor potential cation channel C4), mouse; assay: activators of mouse TRPC4 channel, confirmation, cell-based, Fluo4 calcium, HEK293 TRPC4beta/mu-opioid, duplicates, 10 µM (AID 2426;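 active = fluorescence ratio normalized to control raised more than 50% in primary screen plus both repeat runs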;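 for activation: percent rise of integrated ratio over buffer wells lacking compound which define 0%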); conditions: Fluo4 calcium fluorescence, at 10 µM; active compounds read high
[2] = system: transient receptor potential cation channel C4 beta (TRPC4), mouse; assay: activators of mouse TRPC4 channel, confirmation, cell-based, second round, Fluo4, HEK293 TRPC4beta/mu-opioid, 1 µM (AID 2461;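 active = primary screen active and over 50% activation in each of two duplicate runs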;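 for activation: 0% = wells without test compound as baseline of integrated fluorescence ratio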); conditions: Fluo4 calcium fluorescence, at 1 µM; active compounds read high
[3] = system: TRPC4 (transient receptor potential cation channel C4 beta), mouse; assay: positive allosteric modulators of mouse TRPC4, confirmation, cell-based, second round, Fluo-4, HEK293 TRPC4beta/mu-opioid, 1 µM (AID 2554;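 active = primary screen hit whose fluorescence ratio, in both repeats, exceeds the weak agonist control mean by 3 SD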); conditions: DAMGO EC20, Fluo-4 calcium flux, at 1 µM; active compounds read high
[4] = system: TRPC4 beta (transient receptor potential cation channel C4), mouse; assay: positive allosteric modulators of mouse TRPC4, confirmation, cell-based, Fluo-4, HEK293 TRPC4beta/mu-opioid (AID 2555;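 active = primary screen hit whose calcium fluorescence ratio, in both repeats, exceeds the weak agonist control mean by 3 SD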); conditions: DAMGO EC20, Fluo-4 calcium flux, at 10 µM; active compounds read high
[5] = biological target: Short transient receptor potential channel 4 (Mus musculus) (UniProt Q9QUQ5); assay: inhibitors of mouse TRPC4 channel, confirmation, cell-based, Fluo4, HEK293 TRPC4beta/mu-opioid (AID 2636;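 active = calcium signal cut by more than 3 SD below the full-agonist control yet still positive, in both repeats and the earlier primary screen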); conditions: DAMGO, Fluo4 calcium flux, at 10 µM; active compounds read high
Chain of Short transient receptor potential channel 4 (Mus musculus) (Q9QUQ5 whole entry, looked up): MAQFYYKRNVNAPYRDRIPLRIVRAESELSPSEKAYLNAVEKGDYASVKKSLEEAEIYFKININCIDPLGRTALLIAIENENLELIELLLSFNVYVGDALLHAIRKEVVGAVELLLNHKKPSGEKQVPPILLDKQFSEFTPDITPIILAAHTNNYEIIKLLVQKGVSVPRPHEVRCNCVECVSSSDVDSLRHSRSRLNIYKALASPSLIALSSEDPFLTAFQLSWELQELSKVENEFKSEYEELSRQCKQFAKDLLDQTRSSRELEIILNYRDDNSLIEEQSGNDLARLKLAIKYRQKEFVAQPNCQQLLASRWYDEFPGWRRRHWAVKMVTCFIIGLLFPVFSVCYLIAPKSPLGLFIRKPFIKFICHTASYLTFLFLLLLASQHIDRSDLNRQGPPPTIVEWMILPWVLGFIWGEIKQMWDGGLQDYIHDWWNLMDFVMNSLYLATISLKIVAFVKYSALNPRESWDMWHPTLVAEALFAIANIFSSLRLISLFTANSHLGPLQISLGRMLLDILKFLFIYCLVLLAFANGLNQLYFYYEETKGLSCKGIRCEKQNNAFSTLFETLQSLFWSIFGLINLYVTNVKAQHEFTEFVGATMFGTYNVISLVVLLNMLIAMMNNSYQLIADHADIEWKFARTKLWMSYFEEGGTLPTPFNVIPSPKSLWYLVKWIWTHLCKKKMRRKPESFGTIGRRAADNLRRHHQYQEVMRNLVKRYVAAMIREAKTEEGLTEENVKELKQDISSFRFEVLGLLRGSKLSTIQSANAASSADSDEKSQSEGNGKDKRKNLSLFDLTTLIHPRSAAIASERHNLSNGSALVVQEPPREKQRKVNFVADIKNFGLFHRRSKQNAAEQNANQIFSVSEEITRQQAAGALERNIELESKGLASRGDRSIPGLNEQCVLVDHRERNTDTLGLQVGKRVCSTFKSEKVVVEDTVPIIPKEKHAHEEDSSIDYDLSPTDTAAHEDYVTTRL

[6] = biological target: Short transient receptor potential channel 4 (Mus musculus) (UniProt Q9QUQ5); assay: inhibitors of mouse TRPC4 channel, confirmation, cell-based, second round, Fluo4, HEK293 TRPC4beta/mu-opioid, 1 µM (AID 2637); conditions: Fluo4 calcium flux, DAMGO, at 1 µM; active compounds read high
[7] = biological target: Short transient receptor potential channel 4 (Mus musculus) (UniProt Q9QUQ5); assay: TRPC4 positive allosteric modulators, dose response, cell-based, HEK293 TRPC4/mu-opioid, Fluo-4 calcium, EC20 DAMGO (AID 434941;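 active = earlier screen potentiator hit that boosts the TRPC4 ion channel at some dose, with a dose response; inactive = no potentiation, no dose response, or not a prior hit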;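 note: calcium entry triggered by an EC20 dose of DAMGO at the co-expressed mu-opioid receptor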)
[8] = biological target: Short transient receptor potential channel 4 (Mus musculus) (UniProt Q9QUQ5); assay: mouse TRPC4 channel inhibitors, dose response, cell-based, HEK293 TRPC4/mu-opioid, Fluo-4 calcium (AID 434942;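 active = primary screen inhibitor hit that blocks the TRPC4 channel at some tested dose, yielding a dose curve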)
[9] = biological target: Short transient receptor potential channel 6 (Mus musculus) (UniProt Q61143); assay: inhibition of mouse TRPC6 channel, confirmation, selectivity assay for TRPC4 inhibitor project, cell-based, HEK293, membrane potential dye, duplicate (AID 434948;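 active = active in primary screen and both duplicates, each dropping signal beyond three positive-control SD with fluorescence still positive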); conditions: HEK293 TRPC6, membrane potential dye fluorescence, at 10 µM; inhibition: active compounds read high, stimulated with maximal-effect acetylcholine unless noted; outcome: stimulated with maximal-effect acetylcholine unless noted
Chain of Short transient receptor potential channel 6 (Mus musculus) (Q61143 whole entry, looked up): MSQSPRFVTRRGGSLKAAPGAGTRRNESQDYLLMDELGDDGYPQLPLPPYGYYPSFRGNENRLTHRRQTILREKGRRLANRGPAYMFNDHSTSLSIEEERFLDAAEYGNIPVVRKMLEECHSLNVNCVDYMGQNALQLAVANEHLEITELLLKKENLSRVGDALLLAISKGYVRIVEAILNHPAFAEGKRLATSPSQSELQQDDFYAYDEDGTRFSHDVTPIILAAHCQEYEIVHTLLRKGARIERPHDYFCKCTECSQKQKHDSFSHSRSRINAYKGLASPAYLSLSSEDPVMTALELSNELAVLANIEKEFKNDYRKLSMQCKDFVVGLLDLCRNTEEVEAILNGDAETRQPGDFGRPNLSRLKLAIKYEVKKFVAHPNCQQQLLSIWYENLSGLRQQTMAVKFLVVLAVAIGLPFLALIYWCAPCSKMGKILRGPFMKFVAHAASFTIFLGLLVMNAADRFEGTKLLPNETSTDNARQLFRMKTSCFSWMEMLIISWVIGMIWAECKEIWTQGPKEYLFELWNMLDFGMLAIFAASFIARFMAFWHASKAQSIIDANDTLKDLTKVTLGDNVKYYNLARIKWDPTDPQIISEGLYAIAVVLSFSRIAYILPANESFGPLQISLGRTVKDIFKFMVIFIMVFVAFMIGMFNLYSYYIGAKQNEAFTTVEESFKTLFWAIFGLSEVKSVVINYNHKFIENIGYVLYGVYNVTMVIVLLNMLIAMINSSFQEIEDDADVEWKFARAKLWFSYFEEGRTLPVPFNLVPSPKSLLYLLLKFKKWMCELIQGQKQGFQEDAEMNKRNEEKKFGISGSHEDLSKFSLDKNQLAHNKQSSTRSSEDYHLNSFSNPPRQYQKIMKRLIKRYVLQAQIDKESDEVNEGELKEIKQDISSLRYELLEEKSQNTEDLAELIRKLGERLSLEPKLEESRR

[10] = biological target: Short transient receptor potential channel 6 (Mus musculus) (UniProt Q61143); assay: activation of mouse TRPC6 channel, confirmation, selectivity assay for TRPC4 activator project, cell-based, HEK293, membrane potential dye, duplicate (AID 434950;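 active = membrane potential signal rise above negative control mean plus 3 SD in both duplicates, also active in the earlier TRPC4 screen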;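 for activation: 0% = buffer only wells and 100% = acetylcholine maximal-effect wells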); conditions: HEK293 TRPC6, membrane potential fluorescence, at 10 µM; active compounds read high
[11] = biological target: Short transient receptor potential channel 6 (Mus musculus) (UniProt Q61143); assay: TRPC6 potentiation by TRPC4 potentiator hits, confirmation, selectivity assay for TRPC4 potentiator project, HEK293 cells, membrane potential dye, duplicate (AID 434952;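 active = compound raising the membrane signal above positive-control mean plus 3 SD in both repeats, and a primary screen hit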); conditions: HEK293 TRPC6, membrane potential dye fluorescence, at 10 µM; maximal acetylcholine added after compound unless noted
[12] = biological target: Short transient receptor potential channel 4 (Mus musculus) (UniProt Q9QUQ5); assay: calcium flux activators in TRPC4/5HT1a cells, counter-screen for TRPC4 activator project, cell-based, second counter screen, HEK293 TRPC4/5HT1a, Fluo-4 (AID 434977;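 active = calcium signal rise above buffer-control mean plus 5 SD in both duplicates, and also a hit in the primary screen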;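 for activation: plate controls were assay buffer for no effect and maximal serotonin response for full effect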); conditions: Fluo-4 calcium flux, at 10 µM; active compounds read high
[13] = calcium flux inhibitors in TRPC4/5HT1a cells, confirmation, counter-screen for TRPC4 inhibitor project, cell-based, second counter screen, HEK293 TRPC4/5HT1a, Fluo-4 (AID 434978;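 active = primary screen active whose calcium signal fell more than 3 SD beyond the full-serotonin control mean in both duplicate plates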;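 note: serotonin given first at submaximal then at maximal dose after compound preincubation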); conditions: Fluo-4 calcium flux, at 10 µM; inhibition: active compounds read high, serotonin added to trigger calcium flux unless noted; outcome: serotonin added to trigger calcium flux unless noted
[14] = system: TRPC4 (mouse), co-expressed with 5HT1a in HEK293; assay: calcium flux potentiators in TRPC4/5HT1a cells, confirmation, counter-screen for TRPC4 potentiator project, cell-based, second counter screen, HEK293 TRPC4/5HT1a, Fluo-4 (AID 434979;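 active = signal rise over 3 SD above mean of control wells given weak agonist, in both repeats and first screen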); conditions: Fluo-4 calcium flux, at 10 µM; outcome: serotonin added at its EC20 dose unless noted; potentiation: active compounds read high, serotonin added at its EC20 dose unless noted
[15] = calcium flux activation in mu-opioid HEK293 cells, confirmation, counter-screen for TRPC4 activator project, cell-based, HEK293 mu-opioid receptor line (AID 449723;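 active = hit in primary screen, with calcium signal over 5 SD above buffer well mean in both duplicates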;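 note: counter screen cells carry the mu-opioid receptor alone and lack TRPC4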); conditions: Fluo-4 calcium fluorescence, at 10 µM; active compounds read high
[16] = calcium flux enhancement in mu-opioid HEK293 cells, confirmation, counter-screen for TRPC4 allosteric potentiator project, cell-based, HEK293 mu-opioid receptor line (AID 449724;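 active = calcium signal rise more than 3 SD above the low-dose agonist control mean, in both duplicate plates and the primary screen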); conditions: Fluo-4 calcium flux, at 10 µM; compound added before EC20 DAMGO stimulus unless noted
[17] = thallium flux activation in parental CHO cells, counter-screen for KCNQ1 potentiator project (AID 493006;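 active = duplicate-averaged activation above buffer control mean plus 5 SD of those controls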); conditions: parental CHO-K1 cells, FluxOR thallium flux, at 10 µM; active compounds read high
[18] = biological target: Potassium voltage-gated channel subfamily KQT member 1 (Homo sapiens) (UniProt P51787); assay: KCNQ1 potassium channel potentiators, confirmation, FluxOR thallium flux, CHO cells, duplicates (AID 493007;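 active = potentiation averaged over duplicate wells exceeding buffer-only control mean by more than 3 SD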;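 for outcome: cells depolarized by a potassium plus thallium sulfate stimulus after compound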;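 for potentiation: 0% = buffer-only wells and 100% = R-L3 activator control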); conditions: KCNQ1 cell line, FluxOR thallium flux fluorescence, at 10 µM; active compounds read high, % of reference activator effect, buffer zero
Chain of Potassium voltage-gated channel subfamily KQT member 1 (Homo sapiens) (P51787 whole entry, looked up): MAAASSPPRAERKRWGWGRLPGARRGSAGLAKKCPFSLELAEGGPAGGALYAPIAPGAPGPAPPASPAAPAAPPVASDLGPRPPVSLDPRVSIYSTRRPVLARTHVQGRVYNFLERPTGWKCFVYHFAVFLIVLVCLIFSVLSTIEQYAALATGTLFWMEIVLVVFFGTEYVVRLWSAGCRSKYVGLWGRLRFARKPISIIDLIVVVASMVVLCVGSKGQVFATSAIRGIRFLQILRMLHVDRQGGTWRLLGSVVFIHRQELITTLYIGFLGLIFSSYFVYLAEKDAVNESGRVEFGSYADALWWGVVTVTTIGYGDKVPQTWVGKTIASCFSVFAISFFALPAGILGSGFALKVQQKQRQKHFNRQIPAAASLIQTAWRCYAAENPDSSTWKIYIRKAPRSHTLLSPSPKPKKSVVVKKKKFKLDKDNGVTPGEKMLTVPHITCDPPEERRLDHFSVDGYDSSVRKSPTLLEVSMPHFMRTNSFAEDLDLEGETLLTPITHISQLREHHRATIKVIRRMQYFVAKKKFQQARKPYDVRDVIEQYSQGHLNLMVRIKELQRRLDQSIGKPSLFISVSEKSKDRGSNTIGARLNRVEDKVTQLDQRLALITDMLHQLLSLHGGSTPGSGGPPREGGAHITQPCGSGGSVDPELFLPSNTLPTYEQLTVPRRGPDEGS

[19] = biological target: Potassium voltage-gated channel subfamily KQT member 2 (Rattus norvegicus) (UniProt O88943); assay: rat KCNQ2 channel potentiation, selectivity assay for KCNQ1 potentiator project, KCNQ2-CHO-K1 cells (AID 493009;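 active = mean duplicate potentiation above the buffer control mean plus 5 SD of buffer wells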;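 note: assay conditions were tuned for KCNQ1 rather than KCNQ2 modulators; signal is max minus min fluorescence divided by baseline after thallium stimulus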); conditions: FluxOR thallium flux fluorescence, at 10 µM; active compounds read high, scaled: buffer 0, activator control 100
Chain of Potassium voltage-gated channel subfamily KQT member 2 (Rattus norvegicus) (O88943 whole entry, looked up): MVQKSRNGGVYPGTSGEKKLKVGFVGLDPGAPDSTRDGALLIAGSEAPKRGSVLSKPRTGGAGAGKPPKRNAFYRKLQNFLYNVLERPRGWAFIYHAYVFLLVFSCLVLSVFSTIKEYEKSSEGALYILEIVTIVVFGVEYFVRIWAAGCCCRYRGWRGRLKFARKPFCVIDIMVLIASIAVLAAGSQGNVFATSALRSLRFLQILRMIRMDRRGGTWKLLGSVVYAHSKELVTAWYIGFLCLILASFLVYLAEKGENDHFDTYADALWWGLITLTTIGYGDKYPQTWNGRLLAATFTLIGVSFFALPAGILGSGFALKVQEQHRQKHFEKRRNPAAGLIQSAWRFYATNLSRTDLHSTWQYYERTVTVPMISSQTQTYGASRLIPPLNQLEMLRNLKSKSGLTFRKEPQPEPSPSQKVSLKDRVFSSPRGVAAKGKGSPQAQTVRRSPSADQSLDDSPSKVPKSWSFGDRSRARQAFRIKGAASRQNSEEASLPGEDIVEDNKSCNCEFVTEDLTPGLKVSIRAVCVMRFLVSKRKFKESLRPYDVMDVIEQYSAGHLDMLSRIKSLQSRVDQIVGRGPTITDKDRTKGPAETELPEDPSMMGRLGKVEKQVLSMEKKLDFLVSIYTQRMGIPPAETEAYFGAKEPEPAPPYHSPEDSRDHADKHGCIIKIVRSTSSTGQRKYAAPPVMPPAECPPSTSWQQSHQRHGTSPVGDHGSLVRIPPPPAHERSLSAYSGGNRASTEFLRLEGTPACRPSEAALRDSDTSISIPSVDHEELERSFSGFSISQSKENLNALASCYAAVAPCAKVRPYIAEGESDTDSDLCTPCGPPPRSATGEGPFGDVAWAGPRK

[20] = biological target: Potassium voltage-gated channel subfamily KQT member 1 (Homo sapiens) (UniProt P51787); assay: KCNQ1 channel current potentiators, confirmation, orthogonal assay for KCNQ1 potentiator project, IonWorks patch clamp, KCNQ1-CHO cells (AID 493184;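 active = current rise at least 3 SD above the untreated control mean in each of two repeat wells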); conditions: automated patch clamp current, at 10 µM
[21] = biological target: Potassium voltage-gated channel subfamily E member 1 (Homo sapiens) + Potassium voltage-gated channel subfamily KQT member 1 (Homo sapiens) (UniProt P15382+P51787); assay: KCNQ1/KCNE1 complex potentiators, confirmation, selectivity assay for KCNQ1 potentiator project, thallium flux, CHO-K1 KCNQ1/E1 cells (AID 493186;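 active = mean duplicate activation above the buffer control mean plus 5 SD of those controls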); conditions: FluxOR thallium flux, at 10 µM
Chain of Potassium voltage-gated channel subfamily E member 1 (Homo sapiens) + Potassium voltage-gated channel subfamily KQT member 1 (Homo sapiens) (P51787 whole entry, looked up): as the sequence (P51787 whole entry, looked up) above

CN(C)C1(CNC(=O)c2ccc(Cl)c(S(=O)(=O)NCc3ccco3)c2)CCCCC1
active: activation [2] 71% | activation [10] 36%
inactive: outcome [1] | outcome [3] | outcome [4] | outcome [5] | outcome [6] | outcome [7] | outcome [8] | outcome [9] | outcome [11] | outcome [12] | outcome [13] | outcome [14] | outcome [15] | outcome [16]

c1ccc2oc(N3CCNCC3)nc2c1
active: activation [1] 81% | activation [2] 53% | potentiation [4] 19% | activation [12] 24.8% | potentiation [14] 31.8%
inactive: outcome [3] | outcome [5] | outcome [6] | outcome [7] | outcome [8] | outcome [9] | outcome [10] | outcome [11] | outcome [13] | outcome [15] | outcome [16]

CC1CN(c2ccc([N+](=O)[O-])c3cccnc23)CC(C)N1 (centres undefined)
active: activation [1] 108% | activation [2] 81% | activation [12] 35.7%
inactive: outcome [3] | outcome [4] | outcome [5] | outcome [6] | outcome [7] | outcome [8] | outcome [9] | outcome [10] | outcome [11] | outcome [13] | outcome [14] | outcome [15] | outcome [16]

O=C1OC(c2ccc([N+](=O)[O-])cc2)=N/C1=C/N1CC2CC(C1)c1cccc(=O)n1C2 (centres undefined)
inactive: outcome [2] | outcome [3] | outcome [4] | outcome [5] | outcome [6] | outcome [7] | outcome [8] | outcome [9] | outcome [11] | outcome [13] | outcome [14] | outcome [16]
active: activation [1] 158% | activation [10] 254% | activation [12] 64.7% | activation [15] 55.4%

CCC1(C)CC(CCNCc2ccc(N(C)C)cc2)(c2ccc(F)cc2)CCO1 (centres undefined)
active: activation [1] 184%
inactive: outcome [2] | outcome [3] | outcome [4] | outcome [5] | outcome [6] | outcome [7] | outcome [8] | outcome [9] | outcome [10] | outcome [11] | outcome [12] | outcome [13] | outcome [14] | outcome [15] | outcome [16]

CN(C)C(CNC(=O)Cc1ccc(Br)cc1)c1ccccc1 (centres undefined)
inactive: outcome [3] | outcome [4] | outcome [5] | outcome [6] | outcome [7] | outcome [8] | outcome [9] | outcome [11] | outcome [12] | outcome [13] | outcome [14] | outcome [15] | outcome [16]
active: activation [1] 96% | activation [2] 133% | activation [10] 38.5%

CNC(=O)NC(O)C(Cl)(Cl)Cl (centres undefined)
inactive: outcome [17] | outcome [18] | outcome [19] | outcome [20]

Clc1ccc2sc(C3CCNCC3)nc2c1
inactive: outcome [3] | outcome [4] | outcome [5] | outcome [6] | outcome [7] | outcome [8] | outcome [9] | outcome [10] | outcome [11] | outcome [13] | outcome [14] | outcome [15] | outcome [16]
active: activation [1] 210% | activation [2] 166% | activation [12] 82.6%

CC1=CC2/C=C(\C)CCC(O)C(O)/C=C/C(=O)C23C(=O)NC(CC(C)C)C3C1C (centres undefined)
inactive: outcome [17] | outcome [19] | outcome [20] | outcome [21]
active: potentiation [18] 23%

N#Cc1c(N2CCNCC2)nc(-c2ccco2)c2c1CCCC2
inactive: outcome [17] | outcome [18] | outcome [19] | outcome [20]

CCOC(=O)C1C(=O)NC2(C)CC1c1cc(OC)ccc1O2 (centres undefined)
inactive: outcome [17] | outcome [18] | outcome [19] | outcome [20]

O=[N+]([O-])c1cccc(C2N3CCCN23)c1 (centres undefined)
inactive: outcome [17] | outcome [18] | outcome [19] | outcome [20] | outcome [21]

COc1ccc(C(=O)OC2CC[C@@]3(C)C4CCC5[C@]6(O)CC(O)[C@@]7(O)C(CN8CC(C)CCC8[C@@]7(C)O)[C@]6(O)C[C@@]53O[C@]24O)cc1OC (some centres undefined)
active: potentiation [18] 25.5% | potentiation [19] 160%
inactive: outcome [17] | outcome [20] | outcome [21]
